Laboratory results: article PMC5540273 (PLoS ONE, 2017)

How the values were obtained:
Details in all cases: concentration: 1 μM, replicates: in singlicate; n = 1
JNK1 = test system: T1, JNK1
T1 construct: gene MAPK8

JNK2 = test system: T2, JNK2
T2 construct: gene MAPK9

JNK3 = test system: T3, JNK3
T3 construct: gene MAPK10

KIT-autoinhibited = test system: KIT-autoinhibited
KIT = test system: KIT
LATS1 = test system: LATS1
LATS2 = test system: LATS2
LCK = test system: LCK
LIMK1 = test system: LIMK1
LIMK2 = test system: LIMK2
LKB1 = test system: T4, LKB1
T4 construct: gene STK11

LOK = test system: T5, LOK
T5 construct: gene STK10

LRRK2 = test system: LRRK2
LTK = test system: LTK
LYN = test system: LYN
LZK = test system: T6, LZK
T6 construct: gene MAP3K13

MAK = test system: MAK
MAP3K15 = test system: MAP3K15
MAP3K1 = test system: MAP3K1
MAP3K2 = test system: MAP3K2
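Also: KINOMEscan kinase panel screen.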

SMILES	%Inh (JNK1) [%]	%Inh (JNK2) [%]	%Inh (JNK3) [%]	%Inh (KIT-autoinhibited) [%]	%Inh (KIT) [%]	%Inh (LATS1) [%]	%Inh (LATS2) [%]	%Inh (LCK) [%]	%Inh (LIMK1) [%]	%Inh (LIMK2) [%]	%Inh (LKB1) [%]	%Inh (LOK) [%]	%Inh (LRRK2) [%]	%Inh (LTK) [%]	%Inh (LYN) [%]	%Inh (LZK) [%]	%Inh (MAK) [%]	%Inh (MAP3K15) [%]	%Inh (MAP3K1) [%]	%Inh (MAP3K2) [%]
FC(F)(F)c1cc(Nc2nccc(-c3c(-c4ccc(Cl)cc4)nn4ncccc34)n2)ccc1Cl [GW829351]	8	58	65	1	38	0	0	0	0	0	0	6	0	0	0	0	0	0	0	0
CSc1nn2c(=O)cc(N3CCOCC3)nc2n1Cc1cccc(Cl)c1Cl [GSK2347225]	11	26	10	0	23	9	9	31	11	19	0	0	0	4	10	0	24	0	6	1
OCCOCCn1ccc2ncnc(Nc3ccc(Oc4cccc(Cl)c4)c(Cl)c3)c21	0	0	0	0	0	0	0	41	0	0	24	74	0	0	19	0	0	0	0	0
O=C(Nc1ccccc1)Nc1ccc(Oc2ccc3nccn3n2)cc1	0	0	0	28	95.8	0	0	21	10	14	0	39	0	0	0	0	0	0	0	0
C[C@@H]1CCN(C(=O)CO)C[C@@H]1N(C)c1ncnc2[nH]ccc12	19	0	0	0	12	0	16	20	0	8	0	5	0	27	8	10	0	0	0	0
Cc1ccc(C)c(NC(=O)NCCNc2ccnc(Nc3ccc(F)cc3)n2)c1 [GSK1379878]	13	13	2	0	0	0	0	3	0	0	14	0	0	0	0	0	22	0	0	0
O=C(Nc1ccccc1F)NC1CCN(c2ccnc(Nc3ccc(F)cc3)n2)C1 (stereo not shown) [GSK1379722]	29	31	23	0	5	0	0	14	10	0	0	0	39	0	0	23	12	0	5	1
CN1CCC(n2cnc(-c3ccc(F)cc3)c2-c2ccnc(NC3CCNCC3)n2)CC1 [SB-229482]	71	96	92.4	0	25	0	8	0	0	30	27	0	0	0	15	0	29	0	4	0
CN1c2ccc(-c3ccc(C(=O)NCCO)cc3)cc2-c2[nH]ncc2S1(=O)=O	14	1	0	17	17	0	11	28	17	7	21	31	73	9	22	0	0	11	9	36
Cc1cccc(-c2nc(Nc3ccc4[nH]nnc4c3)c3ccccc3n2)n1 [GW867587]	0	0	0	0	0	0	0	7	0	0	0	0	0	13	0	0	0	0	0	0
COc1ccc(NC(=O)c2ccc(-c3cc(-c4nnc(C)o4)ccc3C)cc2)cc1 [GW595885]	20	17	12	0	64	0	0	18	3	0	0	0	42	0	32	12	47	0	2	1
